# Activity calls are given as the source filed them. The calls were made as follows: active = hit-call score of the fitted dose curve at least 0.9, where 1 is the maximum; inactive = score below 0.9.
# Read-out: Matrix Metallopeptidase 1 (MMP1), MMP1 (gene 4312)
# Experiment: BSK_BE3C_MMP1: BioMAP Diversity Plus: BE3C Assay for Matrix Metallopeptidase 1 (MMP1) Biomarker Activity (AID 2283024)
# Conditions: primary human bronchial epithelial cells; actives raise or lower the signal
# Summary of the method: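 Primary human bronchial epithelial cells were dosed with test chemicals, and MMP1 levels were measured by ELISA 24 h later. Data were fitted bidirectionally against DMSO as the negative control and activity baseline.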
Compound,outcome,AC50
C[C@]12CC[C@@H](O)C[C@@H]1CC[C@@H]1[C@@H]2CC[C@]2(C)C(=O)CC[C@@H]12,inactive,
CC(C=O)Cc1ccc2c(c1)OCO2 (stereo not drawn),inactive,
C#CCOC(=O)/C=C(C)/C=C/CC(C)CCCC(C)C (stereo not drawn),inactive,
Nc1ccc(N)cc1,inactive,
COCC(=O)N(c1c(C)cccc1C)[C@H](C)C(=O)OC,inactive,
O=C(O)C1(c2ccc3c(c2)OC[C@H](Cc2ccc(-c4ccccc4)cc2)[C@H]3O)CCCC1,,31.7 µM (active)
CCOP(=O)(OCC)SCCSCC,inactive,
NC(=O)CCl,inactive,
Oc1c(Br)cc(Br)cc1Br,inactive,
CC(C)(C)c1cc([N+](=O)[O-])cc(C(C)(C)C)c1O,inactive,
OC(Cc1ccccc1Cl)(Cn1cncn1)C1(Cl)CC1 (stereo not drawn),inactive,
Cc1c([N+](=O)[O-])c(C)c([N+](=O)[O-])c(C(C)(C)C)c1[N+](=O)[O-],,7.08 µM (active)
C=CC(Cl)CCl (stereo not drawn),inactive,
CCCCN(CCCC)C(=S)[S-].CCCCN(CCCC)C(=S)[S-].[Ni+2],inactive,
COc1ccccc1N,inactive,
CC(C)=CC1C(C(=O)OCc2cccc(Oc3ccccc3)c2)C1(C)C (stereo not drawn),inactive,
Nc1c(Oc2ccccc2)cc(O)c2c1C(=O)c1ccccc1C2=O,,5.87 µM (active)
Cc1ccc2nc3sc(=O)sc3nc2c1,inactive,

# Reference: PubChem BioAssay (EPA / NIEHS)
